Assay outcomes deposited in PubChem BioAssay by several laboratories.
SMARCA2 activ: SMARCA2 function activation, primary screen. hit rate 1% among 370,000. MG213 cells, MMTV-luciferase reporter, dexamethasone, overnight. activation, % at 9.1 µM; in the data active means activation above about 7.8%
bovine MsrA act: activators of bovine methionine sulfoxide reductase A | hit rate 0.3% among 360,000 | purified bovine MsrA, absorbance read-out | activation, % at 10.6 µM; in the data active means activation above about 7.5%
MsrA inhibitor: inhibits bovine methionine sulfoxide reductase A; AID 651718; inhibition, % at 15.5 µM; purified bovine MsrA, absorbance read-out; hit rate 0.75% among 360,000; in the data active means inhibition above about 4.5%
ABCB6 inh MLPCN: inhibitors of human ABC transporter ABCB6. AID 602162. hit rate 0.19% among 360,000. fluorescence ratio to DMSO, % at 10 µM. Q9NP58. K562-ABCB6 porphyrin accumulation, flow cytometry, 1 h; stronger effect = lower value;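 active means fluorescence ratio to DMSO below 75%, the collection mean minus 3 SD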;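 further: signal is porphyrin accumulated inside mitochondria; lower ratio means ABCB6 inhibition with less porphyrin fluorescence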
Target sequence (Q9NP58 whole entry, looked up): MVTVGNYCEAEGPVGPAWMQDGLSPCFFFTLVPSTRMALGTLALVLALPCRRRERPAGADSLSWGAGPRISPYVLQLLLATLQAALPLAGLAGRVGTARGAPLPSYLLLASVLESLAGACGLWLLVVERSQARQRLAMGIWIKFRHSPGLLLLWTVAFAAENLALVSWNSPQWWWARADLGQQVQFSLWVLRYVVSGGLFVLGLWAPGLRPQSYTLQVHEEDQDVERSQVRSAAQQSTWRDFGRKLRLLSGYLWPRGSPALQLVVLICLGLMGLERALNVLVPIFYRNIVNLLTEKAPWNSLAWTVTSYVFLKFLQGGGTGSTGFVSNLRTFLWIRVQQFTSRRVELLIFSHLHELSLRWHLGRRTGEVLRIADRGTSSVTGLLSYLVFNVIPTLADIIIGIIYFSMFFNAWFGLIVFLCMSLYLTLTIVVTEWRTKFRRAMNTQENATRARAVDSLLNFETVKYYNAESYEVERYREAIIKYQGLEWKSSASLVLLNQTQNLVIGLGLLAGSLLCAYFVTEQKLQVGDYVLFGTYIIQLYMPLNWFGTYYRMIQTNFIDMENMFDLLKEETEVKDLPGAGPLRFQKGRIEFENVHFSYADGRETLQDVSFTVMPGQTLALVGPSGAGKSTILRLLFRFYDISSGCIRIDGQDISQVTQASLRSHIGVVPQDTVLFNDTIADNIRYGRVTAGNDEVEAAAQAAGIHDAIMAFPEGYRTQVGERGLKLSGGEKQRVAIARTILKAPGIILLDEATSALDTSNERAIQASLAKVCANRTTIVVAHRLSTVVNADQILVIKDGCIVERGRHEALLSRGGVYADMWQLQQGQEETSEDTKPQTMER
Large screens that a line does not name were inactive. Compounds with a hit are over-represented: about 2.1% of the library has one in this group of screens.

NC(=S)N=Nc1c(O)n(CCCl)c2ccccc12	MsrA inhibitor 4.6
CC1(C(=O)Nc2cccc(C(F)(F)F)c2)Cc2c(-c3cccc(C(F)(F)F)c3)ccnc2O1 (centres undefined)	none
CC(C)Sc1nc(C(F)(F)F)cc(=O)n1-c1ccccc1	bovine MsrA act 13.6
Cc1ccccc1S(=O)(=O)NC(=O)C1(C)CCN1C(=O)Cc1cccs1 (centres undefined)	none
CC(=O)[C@@]1(O)Cc2c(O)c3c(c(O)c2[C@H](O[C@H]2C[C@H](N)[C@H](O)[C@H](C)O2)C1)C(=O)c1ccccc1C3=O	MsrA inhibitor 4.6
CC(C)CNS(=O)(=O)/C=C/c1ccc(F)cc1CNC(=O)OC(C)(C)C	none (no result: bovine MsrA act, MsrA inhibitor, ABCB6 inh MLPCN)
O=C(CCCc1nc2ccccc2s1)NC(c1ccccc1)c1ccccc1	SMARCA2 activ 7.9
O=C(CCN1C(=O)C2C3C=CC(C3)C2C1=O)Nc1ccccn1 (centres undefined)	SMARCA2 activ 7.8
COc1ccc2nc(/C(C#N)=C\c3ccc(Oc4ccc([N+](=O)[O-])cn4)cc3)[nH]c2c1	SMARCA2 activ 12.0
Cc1cc(NC(=O)C2CC(=O)OC2c2ccccc2)no1 (centres undefined)	ABCB6 inh MLPCN 74.0
COc1ccc(-c2ncn(CCc3ccccc3OC)c2C(C)C)cc1	none (no result: bovine MsrA act, ABCB6 inh MLPCN)
Cc1ccc(C(=O)N/C(=C\c2cccs2)c2nc3ccccc3[nH]2)cc1	MsrA inhibitor 4.6
CC(C)C[C@H]1COc2cc(Br)ccc2S(=O)(=O)N1Cc1cn(Cc2ccco2)nn1	none (no result: bovine MsrA act, MsrA inhibitor, ABCB6 inh MLPCN)
CC(=NCCc1ccccc1)C1=C(O)CSC1=O	ABCB6 inh MLPCN 74.0
COc1cc(Cl)ccc1OC1(C)CCN(Cc2ccc(-c3ccccn3)cc2)C1 (centres undefined)	none
O=C(N/N=C/c1ccc2c(c1)OCCO2)c1ccncc1	MsrA inhibitor 4.5
COc1ccc(Cn2c(NC(=O)c3ccccc3)nc(Cc3ccccc3)c2-c2ccccc2)cc1	none (no result: bovine MsrA act, MsrA inhibitor, ABCB6 inh MLPCN)
COc1cc(/C=N/Nc2nncn2/N=C/c2ccc(O)c(OC)c2)ccc1O	MsrA inhibitor 4.6
CCOc1ccccc1NC(=O)CSc1nnc2c(CC)c(C)nc(N)n12	SMARCA2 activ 7.9
CC1CCCC(C)N1/N=C/c1cc(Br)c(O)c(Br)c1 (centres undefined)	MsrA inhibitor 4.6 (no result: bovine MsrA act, ABCB6 inh MLPCN)
COC(=O)c1cc(-c2cc(F)cc(OC)c2)c(=O)n2c1CCC2	none (no result: bovine MsrA act, MsrA inhibitor, ABCB6 inh MLPCN)
COC(=O)[C@]1(C#N)CC(=O)N(Cc2ccc(Cl)cc2)[C@@H]1c1ccccc1	none (no result: bovine MsrA act, MsrA inhibitor, ABCB6 inh MLPCN)
CC(=O)c1ccc(NC(=O)/C(=C\c2ccc(F)cc2)NC(=O)c2ccco2)cc1	ABCB6 inh MLPCN 74.0
CCNc1c(NC(C)=O)c(=O)oc2ccccc12	none
Cc1ccc(/C=N/n2c(C3CCCCC3)n[nH]c2=S)s1	none
COc1c2c(c(OC)c3c1c(=O)c1ccccc1n3C)OCO2	SMARCA2 activ 7.9
N#C/C(=C\c1cccs1)c1nc2ccccc2[nH]1	none
CCN(CC)c1ccc(/C=N/n2c(=S)[nH]nc(C)c2=O)cc1	MsrA inhibitor 4.7
CCOc1ccc(-c2cc(C(=O)NCCCN3CCN(CC)CC3)c3ccccc3n2)cc1	MsrA inhibitor 4.6
COc1cc(NC(=O)c2ccccc2Cl)c(OC)cc1NC(=O)CN1CCCCC1	SMARCA2 activ 7.8
COc1cc(NCCCC(C)N)c2ncccc2c1 (centres undefined)	bovine MsrA act 12.4
CCC1(CC)Cc2ccccc2-c2nc(-c3ccccc3)oc(=O)c21	ABCB6 inh MLPCN 70.0 (no result: SMARCA2 activ, MsrA inhibitor)
CC(C)(C)OC(=O)CNC(=O)c1[nH]cnc1C(=O)NCCCCCNC(=O)OC(C)(C)C	ABCB6 inh MLPCN 74.0
O=C1NC(=S)N(C(=O)c2ccc(F)cc2)/C1=C/c1cccnc1	ABCB6 inh MLPCN 15.0
CCCC(=O)Nc1nc2ccc(OC)cc2s1	none
CSc1nc(Cl)cc(Nc2ccccc2N)n1	none
CCN(CC)C(=O)[C@H]1CC(CC(=O)NCc2ccc(OC)c(OC)c2)C(=O)N2CCc3c([nH]c4ccccc34)[C@]12C (some centres undefined)	none
CSCCC(c1nc2ccccc2[nH]1)n1c(/C=C/c2ccc(Cl)cc2)nc2ccccc21 (centres undefined)	none (no result: bovine MsrA act, ABCB6 inh MLPCN)
CCOC(=O)C1CCN(S(=O)(=O)c2ccc(C)cc2)CC1	none
CCc1ccc(C(=O)CN2C(=O)NC3(CCCCCC3)C2=O)cc1	SMARCA2 activ 7.9
COc1ccc(/C=C/C(=O)c2ccc(C(=O)/C=C/c3ccc(OC)c(OC)c3)cc2)cc1OC	none
Cc1ccc2nc(NC(=O)CCn3c(=O)sc4ccccc43)sc2c1	ABCB6 inh MLPCN 72.0
Oc1ccccc1C=Nn1c(-c2ccccc2F)n[nH]c1=S	none (no result: bovine MsrA act, MsrA inhibitor, ABCB6 inh MLPCN)
Cc1nn(C)c(Oc2cccc(Cl)c2)c1C=O	ABCB6 inh MLPCN 74.0
COC(=O)[C@]12C[C@H](CC(=O)NCCc3ccccc3OC)C(=O)N(CCc3ccc(OC)c(OC)c3)C1=C[C@H](C1CCCC1)O[C@@H]2C	none (no result: bovine MsrA act, MsrA inhibitor, ABCB6 inh MLPCN)
COC(=O)c1sccc1-c1ccc(/C=N/OC(=O)c2ccccc2)o1	ABCB6 inh MLPCN 54.0
COc1ccc(/C=C2\C(=O)NC(=S)N2C(=O)c2ccc(C)cc2)cc1	none
CCCCCCn1cc(CN2CC(N3CCN(CCN(C)C)CC3)CS2(=O)=O)nn1 (centres undefined)	none
Cc1ccc(-c2cc(C(=O)N/N=C/C=C/c3ccccc3)n[nH]2)s1	MsrA inhibitor 4.6
CCn1cnc2c([N+](=O)[O-])c(NS(=O)(=O)c3ccc(C)cc3)ccc21	bovine MsrA act 11.7
Cc1c(C(=O)O)cccc1-n1c(C)cc(/C=N/NC(=O)c2cc3ccccc3o2)c1C	MsrA inhibitor 4.6
CCOC(=O)/C(C#N)=C1/C=Nc2ccccc2N1	none
CCC1CCc2sc(C(=O)NCC3CCCO3)cc2C1 (centres undefined)	SMARCA2 activ 7.9
Cc1c(C(=O)N(C)Cc2ccc(F)cc2)sc(=O)n1Cc1ccccc1C#N	none
COc1ccc(N2CCN(C(=O)CSc3nnc(-c4cccnc4)n3-c3ccc(F)cc3)CC2)cc1	SMARCA2 activ 7.9
O=C(CN1C(=O)N/C(=C\c2ccccc2OCc2ccc(C(=O)O)cc2)C1=O)Nc1ccccc1F	MsrA inhibitor 4.6
Clc1ccc(/C=N/Nc2nnc(Cl)c3ccccc23)cc1	none
Cc1[nH]c2ccccc2c1/C=N/NC(=O)c1cccc(Br)c1	none (no result: SMARCA2 activ, MsrA inhibitor)
O=C(OCn1ncc(Br)c(Br)c1=O)c1ccccc1Cl	ABCB6 inh MLPCN 46.0 (no result: SMARCA2 activ, MsrA inhibitor)
CN(C)c1ccc(C=c2c3ccccc3n3c2cc(-c2ccc(Cl)cc2)[n+]3C)cc1	bovine MsrA act 14.5
COC(=O)c1cn(NC(=O)c2cccc(N(C)C)c2)c(=O)c2ccccc12	ABCB6 inh MLPCN 72.0
COc1ccc2[nH]cc(C(C)c3ccccc3O)c2c1 (centres undefined)	none (no result: bovine MsrA act, MsrA inhibitor, ABCB6 inh MLPCN)
CC(CCN1CCC(C(O)(c2ccccc2)c2ccccc2)CC1)Oc1cc(F)cc(F)c1 (centres undefined)	none (no result: bovine MsrA act, MsrA inhibitor, ABCB6 inh MLPCN)
CNC[C@H]1OCc2cnnn2CCCC(=O)N([C@@H](C)CO)C[C@@H]1C	none (no result: bovine MsrA act, ABCB6 inh MLPCN)
COC(=O)C1CN(Cc2ccc(OC)cc2)CCS(=O)(=O)N1Cc1cn(Cc2ccc(Cl)cc2)nn1 (centres undefined)	none (no result: bovine MsrA act, MsrA inhibitor, ABCB6 inh MLPCN)
COC(=O)c1cc2c(c3c4ccccc4n(S(=O)(=O)c4ccc(C)cc4)c13)C(=O)N(C)C2	SMARCA2 activ 7.9 (no result: bovine MsrA act, ABCB6 inh MLPCN)
Cc1cc(C)c(C)c(OCCCCN2CCCCC2)c1	SMARCA2 activ 7.9
